Bioassay records deposited in PubChem by National Center for Advancing Translational Sciences (NCATS).
Giardia FBPA inh: qHTS Assay for Inhibitors of Fructose-1,6-bisphosphate Aldolase from Giardia Lamblia. purified Giardia FBPA. Potency, µM (top dose mostly 59.6 µM), hits mostly inhibitors. 290,000 tested, 0.71% active; further: nearly all actives have a fitted effect of over 55% in size
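40 nM FBPA preincubated 10 min at RT with compound (up to 57.5 uM final), then substrate plus GAPDH/TPI/NAD/arsenate coupling and diaphorase/resazurin added. Fluorescence read after 20 min at RT, 525/598 nm.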
Cruzain Triton: qHTS Assay for Promiscuous and Specific Inhibitors of Cruzain (with detergent). purified cruzain, Z-FR-AMC fluorescence, 0.01% Triton. Potency, µM, usual class: inhibitors. 200,000 tested, 0.43% active. AID 1478, 2009; further: nearly all actives have a fitted effect of over 40% in size
Target sequence (P25779 123-467 limits assumed): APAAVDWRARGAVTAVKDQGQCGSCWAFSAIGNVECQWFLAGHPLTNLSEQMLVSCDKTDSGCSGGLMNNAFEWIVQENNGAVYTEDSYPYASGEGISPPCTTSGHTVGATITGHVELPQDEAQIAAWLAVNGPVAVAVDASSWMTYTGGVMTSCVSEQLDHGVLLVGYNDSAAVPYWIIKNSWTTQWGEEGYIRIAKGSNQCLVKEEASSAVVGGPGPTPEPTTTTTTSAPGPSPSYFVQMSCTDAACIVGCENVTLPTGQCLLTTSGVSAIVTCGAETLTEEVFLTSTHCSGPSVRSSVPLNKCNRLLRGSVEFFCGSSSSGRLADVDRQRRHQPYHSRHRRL
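15 min RT preincubation of 1.5 nM cruzain with compound, then 2 uM Z-FR-AMC added; kinetic AMC fluorescence, 60 s delta. Triton X-100 0.01%, pH 5.5.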
Cruzain inh noDet: qHTS Assay for Promiscuous and Specific Inhibitors of Cruzain (without detergent); 200,000 tested, 2.3% active; Potency, µM, usual class: inhibitors; Cruzipain (Trypanosoma cruzi), P25779; purified cruzain, Z-FR-AMC fluorescence, no detergent; further: nearly all actives have a fitted effect of over 40% in size
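Purified cruzain at 1.5 nM, pre-incubated 15 min with compound at room temperature in 100 mM sodium acetate pH 5.5, 5 mM DTT, 0.00005% Triton X-100. Reaction started with 2 uM Z-FR-AMC; AMC fluorescence increase over 60 s gives rate.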
Each line names hits and unclear results; the compound was inactive in the other large screens; ! = a repeat was not active. This excerpt belongs to a sample that is enriched for hits. The call rests on the fitted dose curve; in most records, active means well fitted curve in the direction sought with a large enough effect; inconclusive means small, poorly fitted or top-dose-only effect, or another doubt; inactive means no such curve, though single readings can be large; an effect the other way counts as inactive or inconclusive.

O=C(Cc1ccc(-c2ccccc2)cc1)NCCS(=O)(=O)N1CCN(c2ccccc2F)CC1	Cruzain inh noDet 13µM (no result: Giardia FBPA inh)
CCCn1c(-c2ccc(F)cc2)nc2c(N3CCCN(Cc4ccccc4)CC3)nc(C)nc21	none
Cc1cccc(NC(=O)CSc2nc3c(oc4ccccc43)c(=O)n2-c2ccccc2)c1C	Cruzain inh noDet inconclusive (no result: Giardia FBPA inh)
S=c1nc(-c2nc(=S)[nH]c3c2CCCCCCCCCC3)c2c([nH]1)CCCCCCCCCC2	none (no result: Giardia FBPA inh)
CCCCC/C=C\C/C=C\C=C\[C@@H](O)C/C=C\CCCC(=O)O	none
COc1cc2c(cc1O)C[C@H]1c3c(cc(OC)c(O)c3-2)CCN1C	Giardia FBPA inh inconclusive
COc1ccc2[nH]cc(CCNc3nc(-c4cccnc4)nc4ccccc34)c2c1	none
O=C(CNC(=O)c1ccc(Cl)cc1)OCC(=O)c1ccc2c(c1)OCCO2	Cruzain Triton 8.9µM, Cruzain inh noDet 10µM
CC1(C)C2([N+](=O)[O-])CN3CC1([N+](=O)[O-])CN(C2)C31CCCC1	none
COc1ccc(OC)c(C(=O)COC(=O)CNC(=O)c2ccccc2)c1	Cruzain Triton 14µM, Cruzain inh noDet 13µM
O=C(CN1CCN(c2ccc(F)cc2)CC1)Nc1nccs1	none (no result: Cruzain Triton, Cruzain inh noDet)
O=c1c2sc3ccccc3c2n(Cc2cccc(Cl)c2)c(=O)n1Cc1ccccc1	Cruzain inh noDet inconclusive (no result: Giardia FBPA inh)
O=c1c2ccccc2nc(SCc2ccc([N+](=O)[O-])cc2)n1-c1ccc(Cl)cc1	Cruzain inh noDet 13µM
COc1ccc(/C=C2/C(=O)N(Cc3ccccc3)N=C2C)cc1	none
CC1CC=CC2C1C(=O)N(Cc1ccccc1)C2c1ccc(-c2ccoc2)cc1F (stereo not given)	none (no result: Cruzain Triton, Cruzain inh noDet)
COc1cc2c(cc1NC(=S)NC(=O)/C=C/c1ccco1)oc1ccccc12	Cruzain inh noDet 13µM
CCOc1ccc(NC(=O)Cn2nnc(-c3nc(-c4ccncc4)no3)c2N)cc1	none (no result: Giardia FBPA inh)
Nc1c(C(=O)NCc2ccccc2)nnn1Cc1cccc(Br)c1	Cruzain inh noDet inconclusive (no result: Giardia FBPA inh)
CCCCOC(=O)CCN1C(=O)/C(=C2\SC(=S)N(CCC(=O)OCCCC)C2=O)SC1=S	Cruzain inh noDet 13µM
COc1ccc2nc3ccccc3nc2c1N	none (no result: Cruzain Triton, Cruzain inh noDet)
O=c1c2sc3ccccc3c2n(Cc2cccc(Cl)c2)c(=O)n1Cc1ccc(F)cc1	Cruzain inh noDet 6.3µM (no result: Giardia FBPA inh)
Oc1ccc2ccccc2c1C1Nc2cccc3cccc(c23)N1	Cruzain inh noDet inconclusive
O=C(NCc1ccccc1)[C@]1(C(F)(F)F)C[C@H](CCC2CCCCC2)CCCO1	none (no result: Cruzain Triton, Cruzain inh noDet)
Cc1ccc(S(=O)(=O)c2[nH]c(-c3ccccc3)nc2SC(C)C(=O)O)cc1 (stereo not given)	none (no result: Giardia FBPA inh)
COc1cc2c(cc1NC(=O)Nc1cccc(C)c1)oc1ccccc12	Cruzain inh noDet inconclusive
CCOC(=O)CNC(=O)c1ccc2c(c1)OCCO2	none
O=C(O)[C@@H]1[C@@H]2C[C@H]([C@@H](Br)[C@H]2N2C(=O)CCC2=O)[C@@H]1C(=O)O	none (no result: Giardia FBPA inh)
CCN(CC)S(=O)(=O)c1cc(-c2ccc(=O)n(C(C)C(=O)Nc3cccc(C#N)c3)n2)ccc1C (stereo not given)	Cruzain inh noDet inconclusive (no result: Giardia FBPA inh)
COc1cc(NC(=O)Cn2c(=O)ccc3cc(S(=O)(=O)N4CCCC4)ccc32)cc(OC)c1	none (no result: Giardia FBPA inh)
N[C@@H](Cc1cc(I)c(Oc2ccc(O)c(I)c2)c(I)c1)C(=O)O	Cruzain Triton inconclusive, Cruzain inh noDet 13µM!
COc1cc2c(cc1O)CC1c3c(cc(O)c(OC)c3-2)CCN1C (stereo not given)	Giardia FBPA inh inconclusive, Cruzain inh noDet 32µM!
COC(=O)CN1CC(=O)c2ccccc2S1(=O)=O	none (no result: Cruzain Triton, Cruzain inh noDet)
COc1ccc(C(=O)Nn2c(SCC(=O)c3ccccc3)nc3ccccc3c2=O)cc1	Cruzain inh noDet inconclusive
Cc1ccc(N2C(=O)C(CC(=O)Nc3ccc(F)cc3)N(CCC3=CCCCC3)C2=O)cc1 (stereo not given)	none (no result: Giardia FBPA inh)
CN(CC(=O)O)CC(=O)O	none (no result: Giardia FBPA inh)
CCCN(CCC)c1cc(C)nc2nc(-c3ccc(Cl)cc3)nn12	none (no result: Giardia FBPA inh)
COc1ccc(/C=C/C(=O)NC(=S)NNC(=O)Cc2cccs2)cc1	Cruzain inh noDet 13µM
COC(=O)NC(/C(C(=O)OC)=C(\C)NCc1ccccc1)c1ccco1 (stereo not given)	none (no result: Cruzain Triton, Cruzain inh noDet)
CCN(CC)c1ccc(C2Nc3cccc4cccc(c34)N2)c(O)c1	Giardia FBPA inh inconclusive, Cruzain inh noDet 13µM
CCOc1ccc(/C=C/c2nc(C#N)c(NC(C)c3ccccc3)o2)cc1 (stereo not given)	none (no result: Giardia FBPA inh)
COc1ccccc1NC(=S)NC(=O)/C=C/c1ccco1	none
COc1ccc(C(=O)Nn2c(SCc3ccc([N+](=O)[O-])cc3)nc3ccccc3c2=O)cc1	Cruzain inh noDet 32µM
COc1cc2c(cc1NC(=S)Nc1cccc(C)c1)oc1ccccc12	Cruzain inh noDet 32µM
